Structures can show the parent of a compound that is named as a salt.
Tested on: Vero E6 infected with SARS-CoV-2
Experiment: inhibition of SARS-CoV-2 cytopathic effect; higher = more antiviral protection, active = above 15
Conditions: 48 h

Measured: inhibition of SARS-CoV-2 cytopathic effect

CC(C)[C@H](CO)Nc1nc(Nc2cccc(Cl)c2)c2ncn(C(C)C)c2n1 [purvalanol-A]
inactive: 1 nM -1.59% | 8.33 nM -0.55% | 100 nM -0.26% | 833.33 nM 2.68% | 10000 nM -2.25%

N#Cc1ccc(-c2ccc(S(=O)(=O)Nc3cccc(N)n3)cc2)cc1
inactive: 1 nM 0.14% | 8.33 nM 3.14% | 100 nM -0.56% | 833.33 nM 0.76% | 10000 nM 1.78%

CO/N=C(\C(=O)N[C@@H]1C(=O)N2C(C(=O)O)=C(Cn3ccc(=N)n3CCO)CS[C@H]12)c1csc(N)n1 [Cefoselis sulfate]
inactive: 1 nM 0.33% | 8.33 nM -3.45% | 100 nM -1.18% | 833.33 nM -1.56% | 10000 nM 1.21%

Cc1cc(C)c2nc(-c3ccccn3)cc(C(=O)Nc3ccc(S(=O)(=O)Nc4onc(C)c4C)cc3)c2c1
inactive: 1 nM -1.1% | 8.33 nM 1.15% | 100 nM -0.62% | 833.33 nM -9.3% | 10000 nM -3.05%

COC(=O)[C@@H]1[C@H]2C[C@H]3c4[nH]c5ccccc5c4CCN3C[C@@H]2CC[C@@H]1O [yohimbine]
inactive: 1 nM 0.18% | 8.33 nM 2.4% | 100 nM 1.41% | 833.33 nM -1.6% | 10000 nM -0.14%

CC1=C(CC(=O)O)c2cc(F)ccc2/C1=C\c1ccc([S+](C)[O-])cc1 (stereo not given) [sulindac]
inactive: 1 nM -0.99% | 8.33 nM -2.82% | 100 nM -1.46% | 833.33 nM -0.62% | 10000 nM -2.36%

N[C@@H](CCC(=O)N[C@@H](CSN=O)C(=O)NCC(=O)O)C(=O)O [S-nitrosoglutathione]
inactive: 1 nM 0.29% | 8.33 nM 0.8% | 100 nM -1.28% | 833.33 nM -3.1% | 10000 nM -0.66%

O=C(NCNC(=O)NC1C(=O)NC(=O)N1CO)NC1C(=O)NC(=O)N1CO (stereo not given) [imidurea]
inactive: 1 nM -0.15% | 8.33 nM 0.45% | 100 nM -1.76% | 833.33 nM -1.38% | 10000 nM 0.38%

CC(C)SC(=N)N [S-isopropylisothiourea]
inactive: 1 nM 1.63% | 8.33 nM 0.91% | 100 nM 3.8% | 833.33 nM 0.88% | 10000 nM 2.04%

Nc1c(CC(=O)O)cccc1C(=O)c1ccccc1 [amfenac]
inactive: 1 nM 0.42% | 8.33 nM 0.91% | 100 nM 1.2% | 833.33 nM -0.82% | 10000 nM -2.19%

CO[C@]12C[C@@H](COC(=O)c3cncc(Br)c3)CN(C)[C@@H]1Cc1cn(C)c3cccc2c13 [nicergoline]
inactive: 1 nM 0.73% | 8.33 nM -1.36% | 100 nM -1.54% | 833.33 nM 0.48% | 10000 nM -0.35%

CC(C)n1nccc1-c1ncccc1COc1cccc(O)c1C=O [voxelotor]
inactive: 1 nM -1.1% | 8.33 nM -1.17% | 100 nM -0.23% | 833.33 nM 0.27% | 10000 nM 6.93%

CC(=O)[C@H]1CC[C@H]2[C@@H]3CCC4=CC(=O)CC[C@]4(C)[C@H]3CC[C@]12C [progesterone]
inactive: 1 nM -0.08% | 8.33 nM 0.75% | 100 nM 2.72% | 833.33 nM 2.43% | 10000 nM 5.82%

O=S(=O)(O)c1ccc2[nH]c(-c3ccccc3)nc2c1 [phenylbenzimidazole-sulfonic-acid]
inactive: 1 nM -0.84% | 8.33 nM 2.98% | 100 nM 1.91% | 833.33 nM 4.9% | 10000 nM -7.89%

COC(=O)[C@H](Cc1cccc(C(=N)N)c1)[C@@H](C)NC(=O)c1ccc(-c2cc[n+]([O-])cc2)cc1 [otamixaban]
inactive: 1 nM -2.31% | 8.33 nM -2.54% | 100 nM -1.48% | 833.33 nM -0.51% | 10000 nM -3.22%

C[C@@H]1NC(=O)[C@@H]2CCCN2C(=O)[C@H](CC(N)=O)NC(=O)[C@@H]2CSSC[C@H](N)C(=O)N[C@H]3CSSC[C@H](NC1=O)C(=O)N[C@@H]([C@@H](C)O)C(=O)NCC(=O)N[C@H](C(=O)N[C@@H](Cc1ccc(O)cc1)C(=O)O)CSSC[C@H](NC(=O)[C@H](Cc1ccc(O)cc1)NC(=O)[C@H](CCC(=O)O)NC3=O)C(=O)N2 [linaclotide]
inactive: 1 nM -2.9% | 8.33 nM 0.88% | 100 nM 1.75% | 833.33 nM 1% | 10000 nM 3.24%

— the supplement of paper PMC13380429
